49 molecules from PubChem BioAssay AID1963576 (National Center for Advancing Translational Sciences (NCATS), 2024) can be followed below.

Screen size: about 46,000 compounds; about 60 (0.1%) were called active. Another 3% or so got no clear call; they are omitted. Calls come from the whole dose curve; as a rule, active = well fitted inhibition curve with a large enough effect; inconclusive = small, poorly fitted or top-dose-only effect; inactive = no such curve, though single readings can be large or run the other way. What follows is part of a selection rich in actives, with near analogues and random picks from the rest. Entries that show only a call come without a potency.
Potency is the fitted concentration of half-maximal effect.

The experiment in a line: Primary qHTS assay for Inhibitors of ovarian cancer metastasis using an organotypic tumor microenvironment (TME) model.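 For potency: count of GFP cancer cells still attached after washing and fixation.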 Note: nearly all actives have a fitted effect of over 65% in size. The following applies: SKOV3ip1-GFP adhesion/invasion on 3D omental model, fluorescence; series mostly up to 45.8 µM. From the text:
PI: Ernst Lengyel MD., Ph.D. Department of Obstetrics and Gynecology, Section of Gynecologic Oncology University of Chicago Medicine, Chicago, Illinois. The tumor microenvironment (TME) is a key determinant of metastatic efficiency. We performed a quantitative high-throughput screen (qHTS) of diverse medicinal chemistry tractable scaffolds (44,420 compounds) and pharmacologically active small molecules (386 compounds) using a layered organotypic, robust assay representing the ovarian cancer metastatic TME. This 3D model contains primary human mesothelial cells, fibroblasts, and extracellular matrix, to which fluorescently labeled ovarian cancer cells are added. Initially, 100 compounds inhibiting ovarian cancer adhesion/invasion to the 3D model in a dose-dependent manner were identified. Of those, eight compounds were confirmed active in five high-grade serous ovarian cancer cell lines and were further validated in secondary in vitro and in vivo biological assays. […] Specifically, NCGC00117362 and PP-121 inhibited ovarian cancer adhesion, invasion, and proliferation, whereas milciclib inhibited ovarian cancer invasion and proliferation. […] To evaluate the clinical potential of NCGC00117362, structure - activity relationship studies were performed. […] The three compounds identified have promise as therapeutics for prevention and treatment of ovarian cancer metastasis.
PROTOCOL TABLE (as described by Inglese J, Shamu CE and Guy RK. 2007) SEQUENCE No. (e.g., 1, 2, 3, etc.); […] (e.g., Cells, Incubation, Reagent, etc.); VALUE; DESCRIPTION. 1; Cells; 4 uL; primary human omental fibroblast, black, clear bottom, low base, 1536-well Aurora assay plate. 2; Incubation; 48 hr; 37C. 3; Cells; 3 uL; 1,200 SKOV3ip1-GFP cells. 4; Compounds; 23nL; acoustic dispenser. 5; Incubation; 2 hr; room temperature. 6; Incubation; 16 hr; 37C. 7; Wash; 5 uL; 1x PBS. 8; Fixing; 5 uL; 4% paraformaldehyde (PFA). 9; Incubation; 15 min; room temperature 10; Wash, 5 uL; 1x PBS. 11; Detection; Fluorescence, excitation filter 488 nm, emission filter 509 nm. NOTES (numbers refer to Sequence numbers above) 1. For the 1,536-well format, 40 primary human omental fibroblasts and 400 mesothelial cells were seeded with 0.02 µg fibronectin and 0.02 µg collagen type I in 4 µL of growth media (2.3 mm2; Supplementary Fig. S1A). 2. Assay plates were incubated for 48 hours at 37 C. 3. After incubation, 1,200 SKOV3ip1-GFP were seeded in 3 µL of serum-free media (growth media minus FBS) on top of primary human omental cells. 4. Compounds or controls were added to each well immediately after the addition of the cancer cells. Compounds were screened in four doses (0.36-46 µmol/L), and the plates contained the positive control (Tomatine) in eight doses (0.035-75 µmol/L) and DMSO (equal volume controls) 5 - 6. The plates were incubated at room temperature for 2 hours and then at 37 degrees C for 16 hours. 7 - 10. Following incubation, the media were aspirated and each well washed with PBS (5 µL) and then fixed with 4% paraformaldehyde (PFA; 5 µL). After 15 minutes, the PFA solution was aspirated, PBS (5 µL) was added. 11. The number of GFP-labeled cells analyzed using a fluorescent cytometer TTP LabTech Acumen eX3 using 488 nm excitation filter and 509 nm emission filter. Data was normalized to the DMSO treated for negative and Tomatine treated wells for positive control. REFERENCES: Inglese J, Shamu CE and Guy RK, Reporting data from high throughput screening of small molecule libraries, Nature Chemical Biology, 2007, 3(8): 438-441. doi.org/10.1038/nchembio0807-438. Yasgar A, Shinn P, Jadhav A, Auld DS, Michael S, Zheng W, Austin CP, Inglese J and Simeonov A, Compound Management for Quantitative High-Throughput Screening. J. Assoc. Lab. Auto., 2008, 13: 79-89. doi: 10.1016/j.jala.2007.12.004.
Turning to `Cn1ccc2cc(S(=O)(=O)N3CCCC(C(=O)NCc4ccccc4F)C3)ccc21` (centres undefined), the Potency entry is “inactive”.

Take `CCc1ccccc1NC(=O)CCOc1ccccc1`: the Potency result is “inactive”.

Consider `CN(C(=O)CSc1nnc(NC(=O)Nc2ccccc2)s1)c1ccccc1`, for which the Potency entry was “inactive”.

Regarding `Cc1cccc(NC(=O)c2cc3c(C)nn(-c4ccccc4)c3s2)c1`, the Potency result was “inactive”.

Take `COc1cc2ccccc2cc1C(=O)Nc1cccc(-c2nc3ccccc3o2)c1`: the Potency entry is “inactive”.

With `Cc1ccc2nc(NC(=O)c3nc(SCc4ccccc4F)ncc3Cl)sc2c1`, the Potency entry was “inactive”.

As to `COc1ccc(C(=O)CSc2c(C(C)C)cnc3c2c(=O)n(C)c(=O)n3C)cc1`, the Potency result was “inactive”.

Consider `Cc1ccccc1-c1nc2cc(NC(=O)c3cccc(OCCC(C)C)c3)ccc2o1`, for which the Potency result was “inactive”.

Turning to `CC1=C(c2ccc(F)cc2)S(=O)(=O)N=C1N1CCC(C(=O)NCCc2ccccc2C)CC1`, the Potency entry was “inactive”.

`Cc1cccc(CCNC(=O)c2ccc3c(c2)nc2n3CCC(C)C2)c1` (centres undefined): the Potency result was “inactive”.

Consider `CCCCOc1ccc(CNC(=O)c2ccc3c(c2)N(C)C(=O)C2CCCCN32)cc1` (centres undefined), for which the Potency entry is “inactive”.

Consider `CCOc1ccccc1N(C)C(=O)c1cc2c(s1)-c1ccccc1OC2`, for which the Potency entry is “inactive”.

On to `Cc1ccc(C)c(CNC(=O)c2cc3ccccn3n2)c1`, for which the Potency entry was “inactive”.

`Cc1ccc(CNS(=O)(=O)c2ccc(C(=O)N(C)C)s2)cc1`: the Potency result was “inactive”.

Consider `Cc1ccccc1CNC(=O)c1ccc(NC(=O)N2CCCCc3ccccc32)cc1`, for which the Potency entry was “inactive”.

Regarding `CC1CCCCN1CC(=O)N1CCCc2c1c(=O)oc1ccc(OCc3ccccc3)cc21` (centres undefined), the Potency result was “inactive”.

For the molecule `O=C(CC1C(=O)N(c2ccccc2)C(=O)N1CCc1cccs1)Nc1ccc(F)cc1` (centres undefined), the Potency result is “inactive”.

`CCc1ccc(C=C2SC(=S)NC2=O)cc1`: the Potency result was “inactive”.

With `COc1ccc(CCNC(=O)C(=O)NCC(c2ccco2)S(=O)(=O)c2cccs2)cc1OC` (centres undefined), the Potency entry was “inactive”.

Take `CCc1ccc(S(=O)(=O)c2nnn3c2nc(N2CCN(CC)CC2)c2sccc23)cc1`: the Potency result is “inactive”.

In the case of `CCOc1ccc(NC(=O)c2cc3c(=O)n(Cc4cccs4)ccc3nc2C)cc1`, the Potency result was “inactive”.

`COc1cccc(C(=O)NC(=O)Nc2ccc(-c3cc(C(F)(F)F)nn3-c3ccccc3)cc2)c1`: the Potency entry is “inactive”.

In the case of `Cc1ccc(C(=O)Nc2cc3c(cc2N2CCCC2)n(C)c(=O)c(=O)n3C)cc1`, the Potency result is “inactive”.

Regarding `COc1ccc(Cn2cc(C(=O)c3ccc(C)cc3)c(=O)c3cc(OC)c(OC)cc32)cc1`, the Potency entry is “inactive”.

With `Cc1ccc(CNC(=O)CCc2c(C)nn(-c3ccc(N4CCCC4)nn3)c2C)cc1`, the Potency result is “inactive”.

Take `CCCCNC(=O)C1CCCN(c2nnc(C)c3c(C)n(-c4ccc(Cl)cc4)nc23)C1` (centres undefined): the Potency result is “inactive”.

As to `CCOc1ccc(NC(=O)CCc2c(C)nn(-c3ccc(N4CCCC4)nn3)c2C)cc1`, the Potency result was “inactive”.

For the molecule `CC(C(C)N1CC(=O)NC(=O)C1)N1CC(=O)NC(=O)C1` (centres undefined), the Potency result is “inactive”.

`CC(C)(C)OC(=O)N1CCC(c2c(C(=O)N3CCN(c4cccc(Cl)c4)CC3)cnn2-c2cccc(Cl)c2)CC1`: the Potency result is “inactive”.

As to `CCOc1ccccc1NC(=O)Cn1c(=O)n(-c2cccc(C)c2)c(=O)c2c1c1cc(OC)ccc1n2C`, the Potency result was “inactive”.

In the case of `COc1ccc(C(=O)Nc2ccc3nc(N4CCCCC4)cc(C)c3c2)cc1OC`, the Potency entry is “inactive”.

In the case of `Cc1ccc(C)c(Nc2nnc(-c3ccc(C)c(S(=O)(=O)N4CCCCC4)c3)c3ccccc23)c1`, the Potency result was “inactive”.

As to `COc1ccccc1CNC(=O)c1ccc(-n2c(C)cc3c2CCCC3)cc1`, the Potency entry is “inactive”.

For the molecule `COc1ccccc1-c1cc2nc(C)c(CCC(=O)NC3CCCCC3)c(C)n2n1`, the Potency entry was “inactive”.

In the case of `CCOC(=O)c1nc(Nc2ccc(C(=O)OC)cc2)c2ccccc2n1`, the Potency entry was “inactive”.

On to `Cc1ccc(C(=O)Nc2ccccc2F)cc1S(=O)(=O)N1CCOCC1`, for which the Potency result is “inactive”.

With `COc1cc(NC(=O)c2nn(-c3ccc(C)cc3)c(=O)c3c2c2ccccc2n3C)cc(OC)c1OC`, the Potency result was “inactive”.

As for `CCCS(=O)(=O)c1ncc(Cl)c(C(=O)Nc2scc(-c3ccccc3)c2C(=O)OCC)n1`, the Potency result was “inactive”.

In the case of `Cc1ccc2c(=O)c(C(=O)c3ccc(F)cc3)cn(CC(=O)NC3CCCCC3)c2n1`, the Potency entry is “inactive”.

For the molecule `COc1ccc(C2=CC(c3ccccc3Cl)n3nc(-c4ccc(Cl)cc4)nc3N2)cc1` (centres undefined), the Potency entry is “inactive”.

Take `Cc1cccc(NC(=O)CN(c2ccc(C(C)C)cc2)S(=O)(=O)c2c(C)nn(C)c2C)c1C`: the Potency result is “inactive”.

For the molecule `C[C@]12CCC3=C4CCC(=O)C=C4CC[C@@H]3[C@H]1CC[C@@]2(O)CC#N`, the Potency entry is “inactive”.

Regarding `CCC(=O)N1CCc2cc(Br)cc(S(=O)(=O)Nc3ccc(C)cc3C)c21`, the Potency result is “inactive”.

As to `COc1ccc(-c2[nH]c3c(c2-c2c(-n4cccc4)n(C)c(=O)n(C)c2=O)c(=O)n(C)c(=O)n3C)cc1`, the Potency entry is “inactive”.

Turning to `CCC(C(=O)Nc1cccc(Cl)c1C)n1nc(-c2ccc(C)cc2)ccc1=O` (centres undefined), the Potency result was “inactive”.

As to `Cc1ccc(NC(=O)c2nc(S(=O)(=O)Cc3cccc(C)c3)ncc2Cl)cc1`, the Potency is 3.16 µM (active).

For the molecule `O=C(CCSCc1cccc(F)c1)NCc1ccccc1`, the Potency result is “inactive”.

As for `COc1ccc(CCNCc2c(C(=O)O)c(C)n(Cc3cccc(C)c3)c2C)cc1OC`, the Potency entry was “inactive”.

With `CCC(C(=O)Nc1cc(OC)ccc1OC)n1c(=O)c(C(F)(F)F)nc2ccccc21` (centres undefined), the Potency result was “inactive”.
